Measurements reported in PubChem BioAssay.
The source made the active and inactive calls.

Assay: resazurin metabolic signal in HepG2 cells – cell-based, resazurin fluorescence, 24 h, PK04 Diversity Set, profiling panel (AID 1172); note: test concentration not given here
Conditions: HepG2 viability, higher = more signal

SMILES	z-score
C=CCOC(=O)[C@@H]1[C@H]2C(=O)O[C@H](c3ccccc3)[C@H](c3ccccc3)N2[C@H](c2ccc(OCCOC(=O)[C@H]3C[C@H]4C(=O)N5CCC[C@H]5C(=O)N4[C@H]3c3ccc(O)cc3)cc2)[C@@]12C(=O)Nc1ccc(I)cc12	-0.91
C=C(/C(=C/C[C@H](OC(C)=O)c1ccccc1OCCO)c1cnc2ccccc2c1)C(C)C	-0.558
CCCCN1CC=CC23O[C@@H]4C=CCCOC(=O)C4[C@H]2C(=O)N(CCCCCCO)[C@@H]3C1=O (some centres not stated)	0.0635
COc1ccc(C#Cc2ccc3c(c2)[C@]2(C(=O)N3)[C@H](C(=O)NC[C@H](O)c3ccccc3)[C@H]3C(=O)O[C@H](c4ccccc4)[C@H](c4ccccc4)N3[C@@H]2c2ccc(O)cc2)cc1	-0.475
O=C(c1ccccc1)N1C(=O)[C@]2(COC(c3ccc(OCCCO)cc3)=N2)Cc2ccccc21	0.0993

Assay: budding yeast growth changes without added modifier – OD600, strain BY4716, 24 h, basal condition, primary screen (AID 1173)
Conditions: S. cerevisiae BY4716 growth, OD600, 24 h; higher = more signal, called active from +8 up or from −8 down

SMILES	z-score
C=CCN1C(=O)[C@@]2(Cc3ccccc31)N=C(c1ccc(OCCCO)cc1)O[C@H]2c1ccccc1	-2.94 (inactive)
CC(C)C(O)C1C=CC2C(=O)N(c3ccccc3)C(=O)C2N1Nc1ccc([N+](=O)[O-])cc1 (configuration not stated)	-0.539 (inactive)
COC(=O)[C@H](Cc1ccccc1)N[C@@H](/C=C/C1CC1)[C@H](O)Cc1ccccc1	-2.78 (inactive)
O=C1O[C@H](c2ccccc2)[C@H](c2ccccc2)N2[C@H]1[C@@H](C(=O)N1CCCCCCC1)[C@]1(C(=O)Nc3ccc(C#CC4=CCCCC4)cc31)[C@H]2c1ccc(OCCO)cc1	0.362 (inactive)
CCOC(=O)C[C@H]1[C@H](OC(=O)c2ccc(C(=O)c3ccccc3)cc2)[C@@H](NC(=O)c2ccccc2)c2cc(OCCCO)ccc2N1C(=O)Cc1ccc(OC)cc1	0.0931 (inactive)
COc1ccc([Si](C)(C)[C@H]2[C@H](CCO)O[C@@]3(C(=O)N(Cc4ccc(N(C=O)c5ccccc5)cc4)c4ccccc43)[C@@H]2C)cc1	1.83 (inactive)
CC(C)c1ccc(NN2C(C(O)c3ccc(B(O)O)cc3)C=CC3C(=O)N(c4ccccc4)C(=O)C32)cc1 (configuration not stated)	0.278 (inactive)
COc1ccc(CCNC(=O)[C@@]2(Sc3ccc(C)cc3)CC(=O)N(C3Cc4ccccc4C3)[C@@H]2c2ccc(CO)cc2I)cc1	-3.1 (inactive)
COCCOC(=O)N1C(=O)[C@@]2(c3ccccc31)[C@H](c1ccc(O)cc1)N1[C@H](c3ccccc3)[C@H](c3ccccc3)OC(=O)[C@H]1[C@@H]2C(=O)Nc1nc2ccccc2s1	0.183 (inactive)
C=C(C(=O)CC[C@@H](OC(=O)c1cccnc1)c1ccccc1OCCO)C(C)C	-1.51 (inactive)
NCCCCCNC(=O)[C@@H]1C[C@@H]2C(=O)N[C@@H](Cc3ccccc3)C(=O)N2[C@@H]1c1ccc(O)cc1	-0.576 (inactive)
CCCCCCc1nc(-c2ccc(OC)nc2)cc2c1[Si](C(C)C)(C(C)C)O[C@H]2c1ccccc1	0.676 (inactive)
C[N+](C)(C)CCCCNC(=O)[C@@H]1C[C@@H]2C(=O)N[C@@H](Cc3ccccc3)C(=O)N2[C@@H]1c1cccc(OCCO)c1	-0.143 (inactive)
COc1cc2c(cc1O)C(c1cccs1)N(C)CC2 (configuration not stated)	1.11 (inactive)
C[C@@]1([C@@H](NC(=O)c2ccc(-c3ccccc3)cc2)c2ccc(Cl)cc2)C[C@H]1C1CCCCC1	1.52 (inactive)
Cc1ccc(S[C@]2(C(=O)O)CC(=O)N(C(C)C)[C@@H]2c2ccc(CO)cc2I)cc1	-4.89 (inactive)
CN1C(=O)C2C=CC(C(O)C3CC=CCC3)N(N(c3ccccc3)c3ccccc3)C2C1=O (configuration not stated)	1.16 (inactive)
O=C1NC(=O)C2C1C=CC(C(O)c1cccs1)N2Nc1ccc(Cl)cc1Cl (configuration not stated)	-6.97 (inactive)
C=CCC(OC(C)=O)[C@@H]1[C@@H](N(Cc2ccc(-c3ccccc3)cc2)C(=O)Cc2ccc(OC)cc2)c2cc(OCCCO)ccc2N1C(=O)Cc1ccc2ccccc2c1 (some centres not stated)	-0.34 (inactive)
CC(C)C[C@@H]1NC(=O)[C@@H]2C[C@H](C(=O)NCc3ccc(F)cc3)[C@H](c3cccc(OCCO)c3)N2C1=O	-0.929 (inactive)
C=CCC(OC(C)=O)[C@@H]1[C@@H](N(Cc2ccc(-c3ccccc3)cc2)C(=O)c2cccc3ccccc23)c2cc(OCCCO)ccc2N1C(=O)c1ccc(-c2ccccc2)cc1 (some centres not stated)	-0.467 (inactive)
CCCC[C@H]1OB(O)C[C@H]2C1=C(COC)Cn1c(=O)n(-c3ccccc3)c(=O)n12	-0.607 (inactive)
